Each structure is given as a SMILES string. The list shows a part of the results. Activity calls are given as the source filed them. How the calls were made is not given here.

A short description of the test: V. cholerae lux activation without autoinducers – BH1578 luxS cqsA deficient, cherry-pick, plate reader, dose response (AID 602243). The note with it: V. cholerae BH1578 lux reporter, luminescence, 6 h; series mostly up to 50 µM.
As to `NNC(=O)c1nnn(-c2nonc2N)c1CN1CCCC1`, the molecule was called inactive.

As for `COc1ccc(OCc2cn3c(C)cc(C)nc3n2)cc1`, the molecule was classed as inactive.

`COc1ccc(Cl)cc1NC(=O)CN(C)C(=O)CNC(=O)C12CC3CC(CC(C3)C1)C2`: the call was inactive.

As to `CC(C)CC(=O)N1CCN(Cc2ccccc2Br)CC1`, the outcome was inactive.

With `CCN(CC(=O)NCc1ccc(Cl)cc1)C(=O)CSc1ccccc1`, the result was inactive.

Turning to `O=C(Nc1ccc2oc(-c3ccc4ccccc4c3)nc2c1)c1cccs1`, the outcome was inactive.

For `CC(C)CNC(=O)COC(=O)/C=C/c1ccco1`, the outcome was inactive.

`O=C(CN1CCC(O)(c2cccc(C(F)(F)F)c2)CC1)NCCc1ccccc1`: the outcome was inactive.

In the case of `CCOc1ccc(CCNC(=O)C2CCN(c3ccc(N4CCOCC4)nn3)CC2)cc1OCC`, the call was inactive.

For `COc1ccc2[nH]c(=O)c(CNc3ccc(C)c(C)c3)cc2c1`, the molecule was classed as inactive.

For `CCOC(=O)C1(CCOc2ccccc2)CCN(Cc2cc(OC)cc(OC)c2)CC1`, the call was inactive.

Turning to `COc1ccc(Cl)cc1NC(=O)COC(=O)c1ccc(Br)o1`, the call was inactive.

On to `COc1ccccc1CCNC(=O)C(=O)NCCC1CCCCN1S(=O)(=O)c1cccs1` (centres undefined), for which the molecule was called inactive.

As for `O=C(NCc1ccccn1)c1c(O)c2c([nH]c1=O)CCCC2`, the molecule was called inactive.
